Assay outcomes as filed in PubChem.
In the library only some 15% were active in any assay of this set; here they are far more common.
DT40 TDP1 no CPT – qHTS for Inhibitors of human tyrosyl-DNA phosphodiesterase 1 (TDP1): qHTS in cells in absence of CPT | 420,000 tested, 15% active | DT40 Tdp1-/- hTDP1 cells, no CPT, ATP luminescence, 48 h | Potency, µM (series often up to 46.2 µM), without a hit: top-dose activity change, negative = growth inhibition, usual class: inhibitors; also: nearly all actives have a fitted effect of over 55% in size
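Growth kinetics read by CellTiter-Glo luminescence after ≥48 hr at 37 °C. Cells: DT40 Tdp1-/- stably carrying human TDP1, 400 per well, compound exposure in the absence of CPT (DMSO vehicle).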
TDP1 cell CPT – growth inhibition of DT40 Tdp1-/-;hTDP1 cells with camptothecin (screen for TDP1 inhibitors) | Potency, µM (top dose mostly 46.2 µM), for the others: top-dose activity change, negative = growth inhibition, hits mostly inhibitors | chicken DT40 Tdp1-/-;hTDP1 cells + 20 nM CPT, ATP luminescence, 48 h | AID 686979 | 420,000 tested, 12% active; also: nearly all actives have a fitted effect of over 55% in size
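Cell growth measured by CellTiter-Glo luminescence after a minimum 48 h, 37 C compound exposure with 20 nM CPT in Tdp1-knockout DT40 cells stably expressing hTDP1, seeded 400/well; qHTS titration format.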
12-LOX inh – ALOX12 (human) lipoxygenase inhibition; AID 1671190; purified 12hLO, xylenol orange hydroperoxide absorbance; 580,000 tested, 1.1% active; Potency, µM (top dose mostly 108 µM), for the others: at the top dose activity change, negative = inhibition, hits mostly inhibitors
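Purified human 12hLO at 150 nM in 25 mM Hepes, 0.01% Triton X-100, pH 7.0, preincubated 15 min at room temperature with compound. Reaction started with 40 uM arachidonic acid, 30 min at room temperature. Hydroperoxide measured by Fe-xylenol orange, 573/405 nm absorbance ratio.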
RORgamma inh – inhibitors of mouse ROR gamma transcriptional activity; P51450; Drosophila S2 Gal4-RORgamma UAS-luciferase reporter, 20 h; Potency, µM (series often up to 53.6 µM), inactives show top-dose activity change, negative = inhibition, actives largely listed as inhibitors; 310,000 tested, 5.4% active; AID 2551; also: nearly all actives have a fitted effect of over 60% in size
Target sequence (P51450 whole entry, looked up, the tested form may be a part): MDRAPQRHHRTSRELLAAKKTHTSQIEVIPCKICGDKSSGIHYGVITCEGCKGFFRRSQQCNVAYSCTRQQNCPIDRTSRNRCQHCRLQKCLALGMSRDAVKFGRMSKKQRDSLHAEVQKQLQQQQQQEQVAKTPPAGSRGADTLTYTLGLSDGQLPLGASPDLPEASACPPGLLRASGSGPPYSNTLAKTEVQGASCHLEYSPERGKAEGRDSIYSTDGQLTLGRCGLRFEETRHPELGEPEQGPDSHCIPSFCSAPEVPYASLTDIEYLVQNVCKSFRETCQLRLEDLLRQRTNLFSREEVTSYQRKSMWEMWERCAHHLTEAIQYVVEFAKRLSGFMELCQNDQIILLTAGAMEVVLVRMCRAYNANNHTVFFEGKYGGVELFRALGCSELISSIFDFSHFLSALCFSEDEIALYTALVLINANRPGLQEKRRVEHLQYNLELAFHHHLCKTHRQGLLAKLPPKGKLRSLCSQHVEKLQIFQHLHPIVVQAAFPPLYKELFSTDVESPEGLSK
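Stably transfected Drosophila Schneider cells are the test system, with ROR gamma fused to Gal4 and luciferase under UAS control; luminescence is read after 20 hr of 700 uM copper sulfate induction at ambient temperature.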
ELG1 DNA repair – ELG1-dependent DNA repair inhibition. HEK293T ELG1-luciferase reporter, luminescence, 16 h; DNA damage induced by 5-fluorouridine. AID 504467. 330,000 tested, 2.3% active. Potency, µM (highest dose often 46.1 µM), without a hit: at the top dose activity change, negative = inhibition, hits mostly inhibitors; also: nearly all actives have a fitted effect of over 55% in size
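DMSO vehicle served as the neutral condition. Each well held 2,000 cells given 5-fluorouridine plus compound; after 16 hr at 37 °C/5% CO2, ONE-Glo was added and luciferase measured 30 min later.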
Gal4-VP16 FLuc – inhibits Gal4-VP16 luciferase reporter, ROR gamma counter-screen | Drosophila S2 Gal4-VP16 UAS-luciferase, luminescence, 20 h | Potency, µM (highest dose often 53.6 µM), inactives show at the top dose activity, negative = inhibition, usual class: inhibitors | 310,000 tested, 3.5% active | AID 2546;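 also: Gal4-VP16 expression switched on by copper sulfate through the metallothionein promoter; nearly all actives have a fitted effect of over 50% in size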
Numbers without * were called inactive; ! = a repeat was not active; [ ] = remark or other dose. Calls follow the shape of the dose curve; as a rule, active = well fitted curve in the direction sought with a large enough effect; inconclusive = small, poorly fitted or top-dose-only effect, or another doubt; inactive = no such curve, though single readings can be large; an effect the other way counts as inactive or inconclusive. % is scaled to controls: 0 for no effect and ±100 for the full control effect; potency is read from the fitted curve at half-maximal effect.

Screening CC1=C(C(=O)N(C(C)C)C(C)C)CC(CC(=O)NC2CCCCC2)C(=O)N1Cc1ccc(C(C)(C)C)cc1 (centres undefined) returned DT40 TDP1 no CPT 21µM*, TDP1 cell CPT 15µM* and 12-LOX inh 0%.
`O=C(c1ccc(F)cc1F)N1CCC(n2cnnc2C2CC2)CC1` gave 12-LOX inh 44%.
`COc1ccc(OC)c(NC(=O)c2cn(CC(C)C)c(=O)c3cc(OC)c(OC)cc23)c1` gave DT40 TDP1 no CPT inconclusive, TDP1 cell CPT inconclusive and 12-LOX inh -18%.
`Cc1noc([C@@H]2CN(Cc3cccc(F)c3F)C[C@H]2CO)n1` gave 12-LOX inh 10%.
For Cn1c(-c2ccc(F)cc2)cc2ccccc21 the results were 12-LOX inh 55%.
For COCC(=O)N1CCC(Oc2ccc(C(=O)NCCCC3CCCC3)cc2)CC1 the results were DT40 TDP1 no CPT 18µM*, TDP1 cell CPT 13µM*, 12-LOX inh -2%, RORgamma inh 29%, ELG1 DNA repair 28% and Gal4-VP16 FLuc 16%.
Screening Cc1ccc(OCC(=O)Nc2cccc(S(=O)(=O)NC3=NCCCCC3)c2)cc1C returned DT40 TDP1 no CPT inconclusive, TDP1 cell CPT inconclusive, 12-LOX inh -6%, RORgamma inh 41%, ELG1 DNA repair 2% and Gal4-VP16 FLuc -14%.
N=c1n(CCN2CCCCC2)c2ccccc2n1CC(=O)c1cccs1 was read as DT40 TDP1 no CPT 21µM*, TDP1 cell CPT 18µM*, 12-LOX inh 1%, RORgamma inh 16%, ELG1 DNA repair -12% and Gal4-VP16 FLuc 1%.
Screening S=C(NCCc1ccc(Cl)cc1)Nc1ccc(Cl)cc1Cl returned DT40 TDP1 no CPT inconclusive, TDP1 cell CPT inconclusive, 12-LOX inh 32µM*, RORgamma inh 5.6µM*, ELG1 DNA repair -13% and Gal4-VP16 FLuc 4.5µM*.
`CCOc1ccc(-c2cc(C(=O)N3CCN(c4cc(Cl)ccc4C)CC3)c3ccccc3n2)cc1` gave DT40 TDP1 no CPT 0%, TDP1 cell CPT -4% and 12-LOX inh -5%.
Nc1ccccc1C(=O)NNC1=C(C(=O)C(F)(F)F)CCC1 was read as DT40 TDP1 no CPT 4.1µM*, TDP1 cell CPT 4.1µM*, 12-LOX inh 5%, RORgamma inh 7.1µM*, ELG1 DNA repair inconclusive and Gal4-VP16 FLuc inconclusive.
Cn1c(Cn2cccn2)nnc1C1CC(NC(=O)c2sccc2N)C1 (centres undefined) was read as 12-LOX inh 10µM*!.
Screening [C-]#[N+]/C(C#N)=C\c1cc(C(C)(C)C)c(O)c(C(C)(C)C)c1 returned RORgamma inh 0.2µM* and Gal4-VP16 FLuc 8.9µM*.
For COC(=O)c1c(NC(=O)c2ccc([N+](=O)[O-])o2)sc2c1CCN(C(C)C)C2 the results were DT40 TDP1 no CPT 0.82µM*, TDP1 cell CPT 0.58µM*, 12-LOX inh 0%, RORgamma inh inconclusive, ELG1 DNA repair -18% and Gal4-VP16 FLuc inconclusive.
O=C1NC(c2ccc3ccccc3c2)Nc2ccccc21 (centres undefined) was read as DT40 TDP1 no CPT 6.5µM*, TDP1 cell CPT 16µM* and 12-LOX inh 47%.
`CCc1nc2c(OCc3cc(Cl)cc(Cl)c3)cccn2c1N(C)C(=O)c1ccc(C)cc1` gave DT40 TDP1 no CPT inconclusive, TDP1 cell CPT 16µM* and 12-LOX inh inconclusive.
Screening COc1ccc(C)cc1NC(=O)CN1CCN(S(=O)(=O)c2ccc3ccccc3c2)CC1 returned DT40 TDP1 no CPT 16µM*, TDP1 cell CPT 16µM*, 12-LOX inh -2% and ELG1 DNA repair -9%.
`O=C1NN(c2ccccc2)C(=O)/C1=C/c1ccc(-c2ccc(Cl)c(C(=O)O)c2)o1` gave DT40 TDP1 no CPT -1%, TDP1 cell CPT 2%, 12-LOX inh inconclusive, RORgamma inh -1%, ELG1 DNA repair 11% and Gal4-VP16 FLuc 1%.
Screening O=C(N/N=C1\CC(c2ccccc2)Oc2ccccc21)c1ccccn1 (centres undefined) returned DT40 TDP1 no CPT -9%, TDP1 cell CPT -3%, 12-LOX inh 6%, RORgamma inh inconclusive, ELG1 DNA repair 15% and Gal4-VP16 FLuc -8%.
Screening Cc1cc2c(cc1C)-n1nnnc1C(N1CCCNCC1)C(=O)N2 (centres undefined) returned DT40 TDP1 no CPT -17%, TDP1 cell CPT inconclusive and 12-LOX inh 4%.
`CNC(=O)c1ccc(CN(C)C(=O)/C=C/c2ccc(S(=O)(=O)N3CCCCCC3)cc2)cc1` gave DT40 TDP1 no CPT 23µM*, TDP1 cell CPT 23µM* and 12-LOX inh -13%.
`Cc1cccc(N2CCN(C(=O)CCNC(=O)Cn3ccc4ccccc4c3=O)CC2)c1C` gave DT40 TDP1 no CPT 15µM*, TDP1 cell CPT inconclusive, 12-LOX inh -10%, RORgamma inh 8%, ELG1 DNA repair inconclusive and Gal4-VP16 FLuc 2%.
`O=c1oc2ccccc2cc1-c1nc(-c2ccccc2)no1` gave DT40 TDP1 no CPT -17%, TDP1 cell CPT -11%, RORgamma inh 11µM*, ELG1 DNA repair inconclusive and Gal4-VP16 FLuc 8.9µM*.
Screening CCOC(=O)C1=NNC(C(=O)c2ccccc2)C1c1ccc(C)cc1 (centres undefined) returned DT40 TDP1 no CPT -22%, TDP1 cell CPT -15%, 12-LOX inh inconclusive, RORgamma inh -5%, ELG1 DNA repair -8% and Gal4-VP16 FLuc 11%.
COC(=O)CNC(=O)c1cc(-c2ccc(Cl)nc2)c2cnn(C)c2n1 was read as 12-LOX inh 3%[6.33 µM].
`Cc1noc(C)c1S(=O)(=O)N(C)C[C@H]1Oc2c(NC(=O)Nc3ccccc3)cccc2C(=O)N([C@H](C)CO)C[C@@H]1C` gave DT40 TDP1 no CPT -17%, TDP1 cell CPT -16%, 12-LOX inh 3% and ELG1 DNA repair 12%.
Cc1csc2c(NC3CCN(Cc4ccccc4)CC3)ncnc12 was read as DT40 TDP1 no CPT 16µM*, TDP1 cell CPT 23µM*, 12-LOX inh 0%, RORgamma inh 32%, ELG1 DNA repair -12% and Gal4-VP16 FLuc -27%.
